Six compounds from PubChem BioAssay (NCATS) can be followed below.

Each structure is given as a SMILES string. Values joined by “and” are separate entries in the source; they are usually repeats but may differ in a detail not shown here. Identical values can stand only once. Inconclusive results are not listed. The source holds several records for some structures; these can differ, active in one and inactive in another. Active and inactive are the calls of the source. Unless noted, calls come from the whole dose curve; as a rule, active = well fitted curve in the direction sought with a large enough effect; inconclusive = small, poorly fitted or top-dose-only effect, or another doubt; inactive = no such curve, though single readings can be large; an effect the other way counts as inactive or inconclusive. Some results are limits rather than exact numbers.

Assay [1] can be described thus: Cell Viability - HUV-EC-C (AID 542).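 Note: cells exposed to compound for 40 hours; nearly all actives have a fitted effect of over 35% in size.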 Note: potency is the fitted concentration of half-maximal effect. The method in brief: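 CellTiter-Glo luminescence measured ATP loss in HUV-EC-C cells (1000/well) after 40 hr compound exposure at 37 °C, in complete culture medium. Concentration-response data were Hill-fitted to give AC50.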
A short description of assay [2]: Cell Viability - H-4-II-E (AID 543).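 Note: cells exposed to compound for 40 hours; nearly all actives have a fitted effect of over 35% in size.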 Note: potency is the fitted concentration of half-maximal effect. The method, boiled down:
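CellTiter-Glo luminescence (intracellular ATP) measured after 40 h compound exposure at 37 °C in H-4-II-E rat hepatoma cells seeded at 1500/well. Values are AC50s fitted with the standard Hill equation.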

Assay [3] is described as follows: Cellular Toxicity (caspase-3) BJ (AID 658).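 Note: 0% = DMSO basal and 100% = 10 µM staurosporine.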 The method, boiled down: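 Caspase-Glo 3/7 luminescence, read 1 hr after reagent at room temperature, in normal BJ fibroblasts exposed 16 hours at 37 °C. AC50 values from Hill-equation concentration-response, scaled between DMSO basal and 10 uM staurosporine as 100%.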
Assay [4] is described as follows: Cellular Toxicity (caspase-3) Mesangial (AID 660).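 Note: combined caspase 3 and 7 activity read by Caspase-Glo luminescence; cells exposed to compound for 16 h before the caspase read.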 Conditions: Potency: caspase-3 activation. The method, boiled down:
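Caspase 3/7 activation measured by Caspase-Glo 3/7 luminescence (20 min, room temperature) following 16 h exposure of mesangial cells (1000/well); AC50 from Hill-equation fit, normalized to DMSO and 100 uM tamoxifen.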

Assay [5] can be described thus: Cellular Toxicity (caspase-3) Hek293 (AID 664).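 Note: cells exposed to compound for 16 h at 37 °C before readout.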 Conditions: HEK293 caspase-3 activation, DMSO = 0%, 100 µM tamoxifen = 100%; at 92.2 µM (top of the series). The method, boiled down:
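Concentration-response qHTS: caspase 3/7 activation measured by luminescent aminoluciferin substrate cleavage after 16 h compound exposure of Hek 293 cells. AC50 from Hill equation, with DMSO as basal and 100 uM tamoxifen as 100%.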

Assay [6] can be described thus: Cell Viability - LYMP1-002 - Assay at 16 hr (AID 948). Note: potency is the fitted concentration of half-maximal effect. The method, boiled down: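 Acute cytotoxicity is scored as a concentration-dependent fall in intracellular ATP in a human lymphoblastoid line (LYMP1-002) after 16 hr compound exposure at 37 C, measured by luciferase luminescence.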
The nature of assay [7]: Cell Viability - LYMP1-003 - Assay at 24 hr (AID 963).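 For viability change, negative = cytotoxic: plate controls were DMSO only for no effect and tetraoctylammonium bromide positive control for full effect.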 Note: potency is the fitted concentration of half-maximal effect. The method in brief: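 Concentration-response qHTS: ATP loss measured by CellTiter-Glo luminescence after 24 h compound exposure at 37 C. Cells were LYMP1-003 human lymphoblastoid, 2500 per well. AC50 derived via standard Hill equation modeling.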
The nature of assay [8]: Cell Viability - LYMP2-003 (AID 965).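 Note: cells exposed to compounds for 24 h before reading; nearly all actives have a fitted effect of over 50% in size.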 Note: potency is the fitted concentration of half-maximal effect. The method, boiled down: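 Acute cytotoxicity is scored as a concentration-dependent drop in intracellular ATP, measured by luciferase luminescence in human lymphoblastoid cells treated for 24 hours at 37 C. AC50 values derive from Hill-equation modelling.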
A short description of assay [9]: Cell Viability - LYMP2-005 (AID 967). Note: potency is the fitted concentration of half-maximal effect. The method in brief:
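qHTS viability screen in LYMP2-005 cells: 24 h at 37 C with compound, ATP luminescence via CellTiter-Glo, AC50 from Hill curves.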

Assay [10] is described as follows: Cell Viability - LYMP2-015 (AID 971). Note: nearly all actives have a fitted effect of over 55% in size. Note: potency is the fitted concentration of half-maximal effect. The method in brief:
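Cytotoxicity readout: decrease in intracellular ATP (CellTiter-Glo luminescence) in 2500 LYMP2-015 lymphoblastoid cells/well after 24 h compound exposure at 37 C. Concentration-response data fitted with the standard Hill equation to give AC50.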

Assay [11] in a line: Cell Viability - LYMP2-019 (AID 973). Note: nearly all actives have a fitted effect of over 55% in size. Note: potency is the fitted concentration of half-maximal effect. The method, boiled down:
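AC50 values come from Hill-equation fits of luminescent intracellular ATP (CellTiter-Glo, 30 min, room temperature) following 24 h compound exposure at 37 C. Cells: LYMP2-019 lymphoblastoid line, 2500 per well, in complete culture medium.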

Assay [12] can be described thus: Cell Viability - LYMP2-023 (AID 975). Note: nearly all actives have a fitted effect of over 55% in size. Note: potency is the fitted concentration of half-maximal effect. The method, boiled down: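 Intracellular ATP, read by CellTiter-Glo luminescence, reports viability after 24 hr compound exposure at 37 C. 2500 lymphoblastoid cells/well (LYMP2-023) seeded 5 hr beforehand; Hill fits give AC50; positive control tetraoctylammonium bromide.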
Assay [13] can be described thus: Cell Viability - LYMP2-016 (AID 984). Note: nearly all actives have a fitted effect of over 55% in size. Note: potency is the fitted concentration of half-maximal effect. The method, boiled down:
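Acute toxicity in a Coriell human lymphoblastoid line is scored as loss of intracellular ATP over 24 h of treatment in complete medium. CellTiter-Glo signal is fitted across concentrations with the Hill equation to give AC50.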

Assay [14] is described as follows: Cell Viability - LYMP2-018 (AID 985). Note: nearly all actives have a fitted effect of over 50% in size. Note: potency is the fitted concentration of half-maximal effect. The method in brief:
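Viability read as CellTiter-Glo luminescence (cellular ATP) after 24 hr compound exposure at 37 C of 2500 LYMP2-018 lymphoblastoid cells/well, pre-plated 5 hr. Hill-equation modelling gave AC50.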

Assay [15] is described as follows: qHTS assay for cell viability of the p53RE-bla HCT-116 cell line (AID 743292). Note: nearly all actives have a fitted effect of over 55% in size. Note: potency is the fitted concentration of half-maximal effect. The method in brief: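 CellSensor p53RE-bla HCT-116 cells, 4,000/well, preincubated 5 h at 37 C, then exposed to compounds in DMSO for 16 h at 37 C. Viability read as CellTiter-Glo luminescence (intracellular ATP) after 30 min at room temperature.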
A short description of assay [16]: Cell Viability - Jurkat (AID 426;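 active = dose-dependent loss of cell ATP signal giving a full or clear fitted curve, ranked by lower potency value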;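 note: potency is the fitted concentration of half-maximal effect; cells exposed to compound for 40 hours at 37 °C before ATP read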). Conditions: qHTS. The method in brief:
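Cytotoxicity taken as drop in cellular ATP (CellTiter-Glo luminescence, 20 min room temperature) after 40 hr, 37C treatment of 5000 Jurkat Clone E6-1 cells per well; concentration-response fitted with Hill equation for AC50.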
(qHTS replaces the single test concentration by a dilution series.)

Assay [17] can be described thus: Cell Viability - SH-SY5Y (AID 544). Note: potency is the fitted concentration of half-maximal effect. Conditions: SH-SY5Y neuroblastoma cell viability; viability change, negative = cytotoxic: at 92.2 µM (top of the series). The method in brief: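 Cytotoxicity measured via ATP-dependent luciferase luminescence (CellTiter-Glo) following 40 h, 37 °C exposure of 1500 SH-SY5Y cells per well. Concentration-response data were fitted with the standard Hill equation to give AC50.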

Assay [18] can be described thus: Cell Viability - LYMP2-001 (AID 921). Note: nearly all actives have a fitted effect of over 70% in size. Note: potency is the fitted concentration of half-maximal effect. The method, boiled down:
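qHTS, 1536-well; lymphoblastoid cells, 24 hr compound, 37 C; ATP by CellTiter-Glo, 30 min RT; luminescence; Hill-fit AC50.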

The nature of assay [19]: Cell Viability - LYMP1-003 - Assay at 40 hr (AID 964). Note: nearly all actives have a fitted effect of over 60% in size. Note: potency is the fitted concentration of half-maximal effect. The method in brief:
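Viability is taken as cellular ATP, read by CellTiter-Glo luminescence after 40 h of compound exposure at 37 C. Cells: human lymphoblastoid line LYMP1-003 at 2500/well; AC50 values derived by Hill-equation fitting of concentration-response data.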

The nature of assay [20]: Cell Viability - LYMP2-011 (AID 969).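 For viability change, negative = cytotoxic: 0% = DMSO only and full inhibition = 92 µM tetraoctylammonium bromide.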 Note: nearly all actives have a fitted effect of over 60% in size. Note: potency is the fitted concentration of half-maximal effect. The method, boiled down:
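Cytotoxicity qHTS with ATP content as read-out: lymphoblastoid cells (2500/well) exposed to compound for 24 h at 37 C, then luciferase luminescence measured. Concentration-response data fitted with the standard Hill equation to give AC50.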

On to `CC(=O)[O-].CC(=O)[O-].O.O.[Cd+2]`, for which the Potency entry in assay [1], in assay [4], in [6], in assay [7], in assay [8] and in [11] was “inactive” throughout. For the same compound, the Potency result in assay [12], in [13], in assay [14] and in assay [15] was “inactive” throughout. For the same compound, the Potency in assay [2] is 2.51 µM (active); in [9], 31.6 µM (active); in assay [10], 39.8 µM (active). Also, the outcome in assay [3] was inactive. Moreover, in [5], the caspase-3 activation was 4.76% (inactive).
On to `O=[N+]([O-])C(Br)Br`, for which the Potency was 24.4 µM (active) in [16]; 31.6 µM (active) in assay [2]; 7.94 µM (active) in [18]; 25.1 µM (active) in assay [8]; 25.1 µM (active) in [9]; 12.6 µM (active) in assay [20]. In addition, the Potency was 10 µM (active) in assay [10]; 10 µM (active) in assay [11]; 12.6 µM (active) in assay [12]; 15.8 µM (active) in assay [13]; 12.6 µM (active) in [14]. For the same compound, the Potency entry in [1], in [4], in [6], in assay [7], in [19] and in assay [15] was “inactive” in each case. In [17], the viability change, negative = cytotoxic was -98.3% (active). Moreover, the compound was classed as inactive in assay [3]. For the same compound, in [5], the caspase-3 activation is -9.23% (inactive).
As to `O=C(O)C1C(C(=O)O)C2(Cl)C(Cl)=C(Cl)C1(Cl)C2(Cl)Cl` (centres undefined), the Potency in assay [16] was > 92 µM (inactive). Moreover, the Potency result in assay [1], in assay [2], in assay [17], in assay [4], in assay [18] and in [6] was “inactive” in each case. The Potency result in assay [7], in [19], in assay [8], in [9], in assay [20] and in [10] was “inactive” in each case. The Potency entry in assay [11], in assay [12], in assay [13], in [14] and in assay [15] was “inactive” each time. For the same compound, in [3], the compound was classed as inactive. Further, the caspase-3 activation in assay [5] is 1.7% (inactive).
For the compound `O=C1C2(Cl)C3(Cl)C4(Cl)C(Cl)(Cl)C5(Cl)C3(Cl)C1(Cl)C5(Cl)C24Cl` (centres undefined), the Potency in assay [16] is 32.8 µM (active) and 53.4 µM (active); in [1] it was 31.6 µM (active) and 63.1 µM (active); in assay [2], 31.6 µM (active) and 50.1 µM (active); in assay [17], 31.6 µM (active); in [18] it was “inactive and 39.8 µM (active)”; in assay [6], 39.8 µM (active). Besides, the Potency in [7] is 31.6 µM (active) and 50.1 µM (active); in [19], 25.1 µM (active) and 50.1 µM (active); in [8], 39.8 µM (active); in assay [9] it was 39.8 µM (active); in [20], 63.1 µM (active); in [11], 50.1 µM (active). Moreover, the Potency in [12] was 50.1 µM (active); in assay [14], 50.1 µM (active); in assay [15] it was 70.8 µM (active) and inactive. Besides, the viability change, negative = cytotoxic in assay [17] was -93.4% (active). For the same compound, in assay [5], the caspase-3 activation was 112% (active) and 177% (active).
With `C[C@@H]1CC[C@@]2(OC1)O[C@H]1[C@@H](O)[C@H]3[C@@H]4CC[C@H]5C[C@@H](O[C@@H]6O[C@H](CO)[C@H](O[C@@H]7O[C@H](CO)[C@@H](O)[C@H](O[C@@H]8OC[C@@H](O)[C@H](O)[C@H]8O)[C@H]7O[C@@H]7O[C@H](CO)[C@@H](O)[C@H](O[C@@H]8O[C@H](CO)[C@@H](O)[C@H](O)[C@H]8O)[C@H]7O)[C@H](O)[C@H]6O)[C@H](O)C[C@]5(C)[C@H]4CC[C@]3(C)[C@H]1[C@@H]2C`, the Potency in assay [16] was 0.573 µM (active); in assay [1] it was 25.1 µM (active); in assay [2], 20 µM (active); in assay [17], 15.8 µM (active); in [18], 10 µM (active); in assay [6] it was 10 µM (active). The Potency in assay [7] is 7.94 µM (active); in assay [19] it was 7.94 µM (active); in assay [8] it was 20 µM (active); in assay [9], 15.8 µM (active); in assay [20], 20 µM (active); in assay [10] it was 15.8 µM (active). Also, the Potency in assay [11] was 12.6 µM (active); in [12], 25.1 µM (active); in assay [13], 25.1 µM (active); in [14], 25.1 µM (active); in assay [15] it was 35.5 µM (active). The compound was classed as inactive in assay [3]. For the same compound, the Potency entry in assay [4] is “inactive”. Also, the caspase-3 activation in [5] is -8.63% (inactive).
Take `COP(=O)(OC)O/C(=C\Cl)c1cc(Cl)c(Cl)cc1Cl`: the Potency in assay [16] is 32.2 µM (active). The Potency result in assay [2], in assay [4], in assay [18], in [6], in assay [7] and in assay [19] was “inactive” throughout. The Potency result in assay [8], in assay [20], in assay [10], in [11], in assay [12] and in assay [13] was “inactive” each time. The Potency entry in assay [15] was “inactive”. For the same compound, the viability change, negative = cytotoxic in assay [17] is -89.6% (active). Moreover, the compound was called inactive in assay [3]. Also, in [5], the caspase-3 activation is -4.53% (inactive).
